The values below come from PubChem BioAssay (NCI).

Each structure is given as a SMILES string. The panel holds about 83,000 compounds, 20% with a hit somewhere; the sample as a whole holds those more often.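 The endpoint reported here, percent growth, reads 100 for growth as untreated, 0 for no net growth and -100 for all cells dead.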 A number with no mark means an inactive call. Active and inactive are the calls of the source. Rule for the calls: active = growth percent below 10; inactive = the rest.

Experiment in all cases: NCI-60 one-dose screen, 48 h (100 = growth as untreated, 0 = no growth, -100 = all killed)
Holding throughout (details): 10 µM unless noted

Assay [1] concerns T-47D breast.
The test system of assay [2] is BT-549 breast.
Assay [3] has as its system MDA-MB-435 melanoma.
Assay [4] relates to SW-620 colon.
The subject of assay [5] is MCF7 breast.
For assay [6], the system named is HCT-116 colon.
Assay [7] has as its system HCC-2998 colon.
Assay [8] deals with KM12 colon.

Take `O=c1c(/C=C/c2ccco2)nnc(SCCN2CCOCC2)n1/N=C/c1ccc([N+](=O)[O-])cc1`: the growth is 68.2% in assay [1]; 94.6% in assay [2]; 97.4% in assay [3]; 104% in assay [4]; 31% in assay [5]; 95% in assay [6]. Besides, the growth in assay [7] was 93.1%; in assay [8] it was 92%.
Take `O=C(NCc1cccc(C(F)(F)F)c1)[C@H](CCC(=O)N1CCN(C2CCCCC2)CC1)N1C(=O)[C@@H](N2C(=O)OC[C@@H]2c2ccccc2)[C@H]1/C(Cl)=C/c1ccccc1`: the growth was 61.3% in assay [1]; 60.1% in assay [2]; 52.1% in assay [3]; 74.9% in assay [4]; 29.6% in assay [5]; 34.3% in assay [6]. For the same compound, the results for the growth in assay [7] and in assay [8] were 31.9% and 34.5%, respectively.
Turning to `COc1cc(NCCCCN=C(N)NC(N)=NC(C)C)c2ncccc2c1`, the growth in assay [1] is -8.55% (active); in assay [2], 54.8%; in assay [3], 110%; in assay [4] it was 62.9%; in assay [5], -94.3% (active); in assay [6], 1.56% (active). Besides, the growth was 11.9% in assay [7] and 20.1% in assay [8].
`CC1(C)CC(C(=O)OCCCCCCCCCCC[P+](c2ccccc2)(c2ccccc2)c2ccccc2)C(C)(C)N1O` (centres undefined): the growth is -54.3% (active) in assay [1]; -42.1% (active) in assay [2]; -70.3% (active) in assay [3]; -81% (active) in assay [4]; -80.6% (active) in assay [5]; -8.91% (active) in assay [6]. The growth is -84.9% (active) in assay [7] and -94.6% (active) in assay [8].
As for `Clc1nc(Cl)c2c3c(sc2n1)CCCC3`, the growth in assay [1] was 38.4%; in assay [2], 13.3%; in assay [3] it was 49.3%; in assay [4], 34.3%; in assay [5], 30.7%; in assay [6], 12.5%. The growth in assay [7] was 97.6%; in assay [8] it was 74.2%.
As for `COc1cc(NCCCCN=C(N)N)c2ncccc2c1`, the growth in assay [1] is 18%; in assay [2] it was 54.4%; in assay [3], 104%; in assay [4] it was 80.8%; in assay [5], -48% (active); in assay [6], 79.1%. Besides, the growth in assay [7] is 84.3%; in assay [8], 47.5%.
On to `Nc1cc(O)cc2cccnc12`, for which the growth in assay [1] was 83.9%; in assay [2], 87%; in assay [3] it was -9.72% (active); in assay [4] it was 79.7%; in assay [5], 55.8%; in assay [6], 80.3%. Further, the growth in assay [7] was 100%; in assay [8] it was 99.8%.
As for `Nc1cc(-c2nc3sccn3c2-c2ccnc(NCCCNS(=O)(=O)c3ccc(F)cc3)n2)ccc1F`, the growth in assay [1] was 15.4%; in assay [2], 52.2%; in assay [3], 22.9%; in assay [4], 54.7%; in assay [5], 37.4%; in assay [6] it was 36.8%. Besides, the figures for the growth in assay [7] and in assay [8] were 90.3% and 59.7%, respectively.
Consider `Nc1cc2ccncc2c2ccccc12`, for which the growth in assay [1] was 82.3%; in assay [2], 70.5%; in assay [3], 59.8%; in assay [4] it was 62.7%; in assay [5], 51.5%; in assay [6], 38.3%. Besides, the growth in assay [7] was 83%; in assay [8], 68.6%.
Turning to `N#Cc1c2c(nc3n[nH]c(N)c13)CCCC2`, the growth in assay [1] is 98%; in assay [2], 130%; in assay [3], 106%; in assay [4] it was 96%; in assay [5], 110%; in assay [6], 101%. Also, the growth was 92.6% in assay [7] and 111% in assay [8].
As for `Cc1cc(Nc2nc(-c3cccnc3)nc3ccccc23)n[nH]1`, the growth is 27.2% in assay [1]; 47.2% in assay [2]; 56.2% in assay [3]; 47% in assay [4]; 23% in assay [5]; 30.9% in assay [6]. Besides, the results for the growth in assay [7] and in assay [8] were 69.7% and 19.1%, respectively.
As for `Cc1cccc(NC(=O)c2sc3nc4c(cc3c2N)C(=O)CCC4)c1`, the growth was 44% in assay [1]; 41.6% in assay [2]; -52.8% (active) in assay [3]; 26.6% in assay [4]; 22.6% in assay [5]; 29.3% in assay [6]. Also, the growth was 33.7% in assay [7] and 21.4% in assay [8].
Turning to `CCCCN(CCCC)Cc1c(C)[nH]c2cc(OC)ccc2c1=O`, the growth is 95.7% in assay [1]; 108% in assay [2]; 104% in assay [3]; 101% in assay [4]; 94.8% in assay [5]; 95.2% in assay [6]. The results for the growth in assay [7] and in assay [8] were 94.6% and 104%, respectively.
For `O=C1O[C@H]([C@H](O)CO)C(O)=C1O`, the growth in assay [1] was 114%; in assay [2], 93.1%; in assay [3], 106%; in assay [4] it was 87.3%; in assay [5] it was 103%; in assay [6], 98.2%. Also, the growth in assay [7] is 98.3%; in assay [8], 103%.
Consider `Cn1c2ccccc2c2c3[nH]c(=O)[nH]c(=O)c3c3c4ccccc4n(C)c3c21`, for which the growth in assay [1] was 42.5%; in assay [2] it was 39.7%; in assay [3], 36.5%; in assay [4], 33.1%; in assay [5] it was 32.9%; in assay [6], 17.6%. Further, the growth in assay [7] was 73.9%; in assay [8] it was 24.2%.
For the compound `O=C1Nc2ccccc2C12CC(c1ccccc1)=NN2` (centres undefined), the growth in assay [1] was 60%; in assay [2], 64.4%; in assay [3], -24.9% (active); in assay [4], 27.7%; in assay [5], 19.1%; in assay [6] it was 29.4%. Besides, the growth was 75.6% in assay [7] and 43.3% in assay [8].
Consider `O=[N+]([O-])c1cccc(-c2nc3sccn3c2-c2ccnc(NCCNS(=O)(=O)c3ccc(C(F)(F)F)cc3)n2)c1`, for which the growth in assay [1] was -3.01% (active); in assay [2] it was 26.4%; in assay [3], 20.7%; in assay [4], 69.8%; in assay [5], 21.9%; in assay [6], 35.6%. Further, the growth is 65.2% in assay [7] and 22.5% in assay [8].
Consider `C/C(Cc1ccc(Cl)cc1)=C(\c1ccc(OCCN2CCCCCC2)cc1)c1ccc(OC(=O)C2CCCCC2)cc1`, for which the growth in assay [1] is 49.1%; in assay [2] it was 86.6%; in assay [3] it was 58.7%; in assay [4], 56.9%; in assay [5] it was 29.6%; in assay [6], 44%. In addition, the figures for the growth in assay [7] and in assay [8] were 10.4% and 53.1%, respectively.
Regarding `COc1cnc2c(c1)C(=O)c1c-2n(CCCBr)c(=O)c2cc([N+](=O)[O-])ccc12`, the growth in assay [1] was 2.87% (active); in assay [2], 25.5%; in assay [3], 11.4%; in assay [4], 12.1%; in assay [5], 1.77% (active); in assay [6], -24.8% (active). Besides, the growth is 13.7% in assay [7] and 1.44% (active) in assay [8].
For `CC/C=C\C[C@H](O)C/C=C1/C(=O)C=C[C@@H]1C/C=C\CCCC(=O)NC`, the growth was -0.635% (active) in assay [1]; -4.05% (active) in assay [2]; 15.2% in assay [3]; 7.47% (active) in assay [4]; 8.89% (active) in assay [5]; -65% (active) in assay [6]. Moreover, the growth in assay [7] was -90.7% (active); in assay [8] it was -44.3% (active).
With `COc1cc(OC)c(/C=C/c2cc[n+](C)c3ccccc23)c(OC)c1`, the growth is 9.89% (active) in assay [1]; 24% in assay [2]; 4.33% (active) in assay [3]; 19.8% in assay [4]; 5.4% (active) in assay [5]; 11.4% in assay [6]. Further, the growth in assay [7] was 10%; in assay [8] it was -19.9% (active).
On to `CN1CCN(Cc2ccc(NC(=O)c3[nH]ncc3Nc3ncnc4c3CCC4)cc2)CC1`, for which the growth is 32.3% in assay [1]; -7.15% (active) in assay [2]; 29.6% in assay [3]; 7.76% (active) in assay [4]; 11.3% in assay [5]; 5.79% (active) in assay [6]. The figures for the growth in assay [7] and in assay [8] were 13.1% and 6.55% (active), respectively.
As to `CSc1nc2sc3c(c2c(=O)n1-c1ccc(C(C)C)cc1)CCC(=O)C3`, the growth in assay [1] was -48.3% (active); in assay [2], 3.97% (active); in assay [3], -6.88% (active); in assay [4], -30.3% (active); in assay [5], 16%; in assay [6], 2.14% (active). Also, the values for the growth in assay [7] and in assay [8] were 16.5% and -42% (active), respectively.
Take `COc1cc(C2CC(=O)Nc3c2c(C)nn3-c2nc3ccccc3[nH]2)cc(OC)c1OC` (centres undefined): the growth in assay [1] was 103%; in assay [2], 113%; in assay [3], 103%; in assay [4], 97.4%; in assay [5], 88.1%; in assay [6], 107%. The values for the growth in assay [7] and in assay [8] were 93.7% and 123%, respectively.
`CC1CN(C(C)C)C(=S)N(c2ccccc2)C1=O` (centres undefined): the growth in assay [1] is 166%; in assay [2] it was 101%; in assay [3], 96.3%; in assay [4] it was 108%; in assay [5] it was 96.7%; in assay [6] it was 89.4%. The growth in assay [7] is 101%; in assay [8] it was 109%.
Take `COc1ccc(S(=O)(=O)NCCNc2nccc(-c3c(-c4cccc(N)c4)nc4sccn34)n2)cc1`: the growth was 75.9% in assay [1]; 82.8% in assay [2]; 103% in assay [3]; 113% in assay [4]; 90.8% in assay [5]; 98% in assay [6]. For the same compound, the growth in assay [7] is 122%; in assay [8] it was 64.6%.
`c1ccc(Sc2ncnc3ccccc23)cc1`: the growth in assay [1] was 63.8%; in assay [2], 51.6%; in assay [3], 38.1%; in assay [4], 84.9%; in assay [5] it was 63.8%; in assay [6] it was 72%. Further, the growth in assay [7] was 107%; in assay [8], 86.1%.
For the compound `O=c1c2cccc3c(Nc4c(F)cccc4F)ccc(c32)c2nc3ccccc3n12`, the growth in assay [1] was 52.7%; in assay [2] it was 98.7%; in assay [3], 111%; in assay [4], 102%; in assay [5], 20.4%; in assay [6], 98.4%. The growth in assay [7] is 72.7%; in assay [8], 78.9%.
